Screens deposited in PubChem by National Center for Advancing Translational Sciences (NCATS).
Most compounds without a hit are left out; they make up all but 10% or so of the library.
ALDH1A1 inh: qHTS Assay for Inhibitors of Aldehyde Dehydrogenase 1 (ALDH1A1). Purified ALDH1A1, NADH fluorescence, propionaldehyde substrate. 7.3% of 220,000 active. Potency, µM (highest dose often 75.3 µM), for inactives: at the highest dose activity, negative = inhibition, most hits filed as inhibitors;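 also: potency is read from the fitted curve at half-maximal effect; plate controls were no enzyme wells and a reference inhibitor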
LMNA splice mod: qHTS Assay for Modulators of Lamin A Splicing. HeLa LMNA splicing GFP/RFP minigene ratio, 48 h. Potency, µM (doses to about 46.1 µM), without a hit: at the highest dose ratio change, negative = inhibition, hits mostly inhibitors. 0.01% of 200,000 active. AID 1487, 2009; active = well fitted inhibition curve with a large enough effect in the signal ratio, with a control signal flat, not every such curve was filed as active; inconclusive = small, poorly fitted or top-dose-only effect, or effect the other way, or a change in a side signal; the % refers to the signal ratio; also: potency is read from the fitted curve at half-maximal effect
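Read-out is the ratio of GFP to DsRed2 object intensity, acquired by 488 nm laser-scanning cytometry on HeLa lamin A-EGFP minigene reporter cells. Compound incubation 48 hrs at 37 °C in Opti-MEM with 2% FBS; DMSO 0.5% final.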
PNC inhibitor: High Content Assay for Compounds that inhibit the Assembly of the Perinucleolar Compartment. PC3M PTB-GFP, PNC prevalence imaging, 16 h; hits give low values. activity change (PNC), negative = inhibition, % at 10 µM. 3.1% of 140,000 active. AID 2417, 2010;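 active = readout at or below -70, meaning at least 70% loss of cells showing the perinucleolar compartment, a nuclear body marking cancer cells; inconclusive = readout between -30 and a set limit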;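 also: plate controls were DMSO wells for no effect and camptothecin positive control wells for full effect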
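Read-out is percentage of cells bearing a perinucleolar compartment, from automated 20x imaging of fixed, Hoechst-stained PC3M PTB-GFP cells. Cells were seeded 4 h, then exposed 16 h to compound (23 nl of library stock) in duplicate plates.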
KinaseGlo FLuc: Counterscreen for Luciferase (Kinase-Glo TM) Inhibition | Luciferin 4-monooxygenase (Photuris pensylvanica), Q27757 | Kinase-Glo luciferase, ATP luminescence, 8 min | Potency, µM (highest dose often 38.3 µM), inactives show at the top dose activity change, negative = inhibition, hits mostly inhibitors | 0.28% of 200,000 active; active = well fitted inhibition curve with a large enough effect; inconclusive = small, poorly fitted or top-dose-only effect; also: potency is read from the fitted curve at half-maximal effect; nearly all actives have a fitted effect of over 60% in size
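Light output from Kinase-Glo luciferase with luciferin and 10 uM ATP in 50 mM imidazole pH 7.2, KCl, MgCl2, Tween 20, BSA; compound pin-delivered, 8-min ambient incubation, then luminescence read.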
HPGD block: qHTS Assay for Inhibitors of HPGD (15-Hydroxyprostaglandin Dehydrogenase); 15-hydroxyprostaglandin dehydrogenase [NAD(+)] (Homo sapiens), P15428; purified HPGD, NADH fluorescence kinetic, PGE2 substrate; Potency, µM, for the others: at the highest dose activity change, negative = inhibition, usual class: inhibitors; 4.3% of 150,000 active; AID 894, 2007; also: potency is read from the fitted curve at half-maximal effect
Target sequence (P15428 whole entry, looked up): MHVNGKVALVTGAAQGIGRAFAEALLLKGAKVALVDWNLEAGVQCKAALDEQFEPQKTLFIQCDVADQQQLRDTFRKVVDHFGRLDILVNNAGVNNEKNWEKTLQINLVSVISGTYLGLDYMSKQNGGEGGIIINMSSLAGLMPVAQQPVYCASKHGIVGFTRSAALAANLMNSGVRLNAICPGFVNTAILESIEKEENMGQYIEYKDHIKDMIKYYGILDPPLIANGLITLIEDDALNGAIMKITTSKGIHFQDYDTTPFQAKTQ
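NADH formation kinetics: reaction with 30 uM PGE2 and 1 mM NAD+ (final), 20 nM enzyme, Tris-HCl pH 8 with Tween 20, after 15 min compound preincubation at room temperature. Fluorescence change, last versus first of five reads.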
Starred values were filed as active, the others as inactive; ? = inconclusive; . = no result given; ! = not confirmed by another sample; [ ] = another dose, or the depositor's remark. Unless noted, calls follow the shape of the dose curve; as a rule, active = well fitted inhibition curve with a large enough effect (not every such curve was filed as active); inconclusive = small, poorly fitted or top-dose-only effect, or another doubt; inactive = no such curve, though single readings can be large or run the other way. Unless noted, % is scaled to controls: 0 for no effect and ±100 for the full control effect.

SMILES | ALDH1A1 inh | LMNA splice mod | PNC inhibitor | KinaseGlo FLuc | HPGD block
CN(c1ccc(C(=O)N2CCCCC2)cc1)S(C)(=O)=O | 6% | -16% | -29 | 0% | 10µM*
Cc1onc(-c2c(F)cccc2Cl)c1C(=O)NCCc1ccc(S(N)(=O)=O)cc1 | 10% | ? | -95* | 2% | -23%
COc1ccc(-c2cc(-c3ccc(OC)cc3)nc(-c3ccc4c(c3)NC(=O)CO4)c2)cc1 | ? | 21% | -14 | -3% | -9%
COc1cccc(CNCCCSc2nnnn2C)c1 | . | 14%[46 µM] | . | . | .
Cc1cc(/C=N\NC(=O)c2cccs2)c(C)n1-c1ccc2ncccc2c1 | 20µM* | ? | ? | -11% | ?
COc1ccc(-c2cc(C(C)=O)c(C)n2CCC(=O)Nc2ccc(C)cc2Cl)cc1 | . | 13%[46 µM] | . | . | .
COc1cccc(OC)c1OCCCOc1ccc([N+](=O)[O-])cc1Cl | -2% | ? | -16 | 1% | 16µM*
COc1ccccc1-c1cn[nH]c(=S)n1 | 7.1µM* | 1% | -14 | 3% | 22µM*
O=C(CSCc1c(F)cccc1Cl)NCc1ccncc1 | ? | ? | . | -8% | .
Cc1ccc(S(=O)(=O)N/N=C2/CCCCC2C2CCCCC2)cc1[N+](=O)[O-] (stereo not drawn) | 35µM* | -2% | -26 | 1% | -10%
CCCCc1n[nH]c2c1/C(=N/O)CC(c1ccccc1)C2 (stereo not drawn) | -2% | ? | 34 | -3% | 2.5µM*
O=C(NCCCn1ccnc1)Nc1cccc2ccccc12 | 7% | -3% | -100* | 3% | -21%
CCCCc1nc2c(c3c1C[C@H](C)OC3)CN(C(=O)N[C@@H](C)c1ccccc1)CC2 | 15%[13.5 µM] | 9%[9.22 µM] | . | 0%[7.66 µM] | -7%
COc1cccc(NC(=S)/C(=C(\[O-])c2ccc(C)c([N+](=O)[O-])c2)[n+]2ccccc2)c1 | ? | -5% | 54 | -6% | -16%
Cc1cccc(N2CCN(c3nc4ccccc4n4cnnc34)CC2)c1C | 64% | 1% | -29 | -1% | ?
CC(NC(=O)COC(=O)Cc1ccsc1)C1CC2CCC1C2 (stereo not drawn) | -2% | 7% | 4 | 4% | 28µM*
N[C@@H](Cc1c[nH]c2ccc(O)cc12)C(=O)O | 28µM*! | ? | . | -3% | -9%
Cc1ccc(C(=O)N2CCN(Cc3ccc4c(c3)OCO4)CC2)cc1[N+](=O)[O-] | 13µM* | . | . | 3% | .
CCOc1ccccc1-n1nnnc1SC(C)C(=O)OC (stereo not drawn) | ? | . | . | -1% | .
CCN(CC)CC[n+]1ccc2c(C)c3[nH]c4ccc(O)cc4c3c(C)c2c1 | 6%[13.5 µM] | . | . | -9%[7.66 µM] | ?
COc1cc(C(=S)N2CCCCC2)ccc1O | ? | 6% | -1 | 0% | -16%
CNC[C@@H](SC)c1ccc(O)c(O)c1 | 9%[13.5 µM] | . | . | -1%[7.66 µM] | 2%
COc1ccc(-n2c(=O)c(CCc3ccccc3)nc3cnc(N4CCNCC4)nc32)cc1 | ? | . | . | -2% | ?
COc1ccc2c(c1)C(=O)[C@@H](OC(=O)N[C@H]1CCCc3ccccc31)[C@H](c1ccc(OC)c(Br)c1)O2 | 13µM* | . | . | -1% | -9%
Cc1ccc2cc(CN(Cc3ccc(F)cc3)Cc3nnnn3C3CCCC3)c(=O)[nH]c2c1 | 14µM* | 4% | ? | 1% | -26%
SMILES | ALDH1A1 inh | LMNA splice mod | PNC inhibitor | KinaseGlo FLuc | HPGD block
O=C(O)CCCC(=O)Nc1ccccc1Br | 3% | -3% | 7 | 1% | -15%
Cn1c(=O)c2c(nc(NC3CCCCC3)n2CC(O)COc2ccccc2)n(C)c1=O (stereo not drawn) | ? | ? | 14 | 2% | -7%
O=C1C(c2[nH]c3ccc(S(=O)(=O)O)cc3c2O)=Nc2ccc(S(=O)(=O)O)cc21 | ? | . | . | -3%[39.9 µM] | ?
COc1cccc2c(=O)n(CC(=O)N3CCCc4ccccc43)ccc12 | 10µM* | 6% | 17 | 2% | -10%
CCN1CCN(C(=O)C2c3cc(OC)c(OC)cc3C(=O)N(C)C2c2ccc(SC)cc2)CC1 (stereo not drawn) | ? | 4% | -100* | 0% | -18%
Cc1cc(C)cc(NC(=S)NCc2cccs2)c1 | -3% | 4% | 6 | 0% | 14µM*
O=C(NCc1ccccc1F)C(=O)NCC(c1ccc2c(c1)OCO2)N1CCOCC1 (stereo not drawn) | . | 7%[46 µM] | . | . | .
CC/C(=N\NC(=O)c1ccc(-c2ccccc2)cc1)C12CC3CC(CC(C3)C1)C2 | 13µM* | 2% | 0 | 17% | -25%
Brc1cc2c(cc1COc1ccc(-c3nn[nH]n3)cc1)OCO2 | ? | -3% | 43 | -2% | 25µM*
COc1ccccc1OCCNC(=O)c1cc(SC)ccc1Cl | -4% | -5% | -113* | 2% | -2%
COc1cccc(-n2cc(C(=O)NCCc3cccc(C)c3)c3ccccc3c2=O)c1 | . | 3%[46 µM] | . | . | .
O=C(O)CN(CCN(CC(=O)O)CC(=O)O)CC(=O)O.[Cu] | -2%[13.5 µM] | . | . | -4%[7.66 µM] | 1%
CNC(=O)c1ccc(Nc2nnc(-c3ccc(C)c(S(=O)(=O)NCC4CCCO4)c3)c3ccccc23)cc1 (stereo not drawn) | ? | -21% | 34 | 1% | 25µM*
CCOC(=O)c1c(C)oc2c1c(C(c1ccccc1)N1CCOCC1)c(O)c1ccccc12 (stereo not drawn) | 3.5µM* | 7% | 42 | 1% | ?
COc1cccc(/C=C2\N=C(SC)SC2=O)c1OC | 32µM* | 8% | -91* | 10% | 25µM*
Cc1ccc(-c2noc(CN3CCOCC3)n2)cc1 | -1% | 3% | 7 | -1% | -7%
OC[C@@H]1[C@@H](c2ccc(Cl)cc2)C(c2ccc(F)cc2)=NN1c1ccccc1 | ? | . | . | 1%[39.9 µM] | ?
CCn1c(SCC(=O)c2ccccc2)nnc1-c1cnccn1 | -8% | 12% | 36 | -2% | 18µM*
Cc1ccc2occ(C3NC(C(=O)O)CS3)c(=O)c2c1 (stereo not drawn) | ? | -28% | ? | 1% | -12%
